# Records with an inconclusive call do not appear. A call without a number means that no potency is given here. A number with no mark means an inactive call. Active and inactive are the calls of the source. The call rests on the fitted dose curve; in most records, active means well fitted curve in the direction sought with a large enough effect; inconclusive means small, poorly fitted or top-dose-only effect, or another doubt; inactive means no such curve, though single readings can be large; an effect the other way counts as inactive or inconclusive. *1 amine or outer side, *2 acyl side, *3 side chain or, on linkers, in order; H or OH if unused. Where a SMILES comes first, the peptide text is derived from it. Bridges are numbered along the chain shown (N, C = ends). [ ]: non-standard residue; d: D form. The star is where a group is joined. ξ: configuration not given here. X10 = NC1=NCCC(C(N[*:1])C(=O)[*:2])N1; ΔAla(3-NHCONH2) = NC(=O)NC=C(N)C(=O)O; ξβ3hOrn = NCCCC(N)CC(=O)*; Dap = NC[CH](N)C(=O)O
# Legend:
# [1] = qHTS of pediatric cancer cell lines to identify multiple opportunities for drug repurposing: Primary screen for NB-EBc1 cells (AID 1347095); further: potency means the concentration at half of the fitted maximal effect
# How it was run: (§1)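 Phenotypic viability qHTS, 48 h compound exposure, CellTiter-Glo luminescence read-out; multi-concentration dosing so that potency and efficacy derive directly from the primary screen's curves.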
# [2] = qHTS of pediatric cancer cell lines to identify multiple opportunities for drug repurposing: Primary screen for U-2 OS cells (AID 1347096); further: nearly all actives have a fitted effect of over 50% in size; further: potency means the concentration at half of the fitted maximal effect
# How it was run: (§2)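 Cells (500-1,000/well) in growth media were settled 5 h at 37 degrees C, then given compounds for 48 h. Viability was read as CellTiter-Glo luminescence. Primary runs used MIPE at 11 points (0.78 nM-46 µM) and NPC at 8 points (0.59 nM-46 µM); follow-ups used 11 points.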
# [3] = qHTS of pediatric cancer cell lines to identify multiple opportunities for drug repurposing: Primary screen for Saos-2 cells (AID 1347097); further: nearly all actives have a fitted effect of over 40% in size; further: potency means the concentration at half of the fitted maximal effect
# How it was run: as §1
# [4] = qHTS of pediatric cancer cell lines to identify multiple opportunities for drug repurposing: Primary screen for SK-N-SH cells (AID 1347098); further: nearly all actives have a fitted effect of over 65% in size; further: potency means the concentration at half of the fitted maximal effect;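 on activity change, negative = cytotoxic: DMSO served as neutral control and bortezomib at 2.3 µM as positive control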
# How it was run: (§3)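 Cells (500-1,000/well) rested 5 h, then received compounds for 48 h; metabolically active cells were measured by CellTiter-Glo luminescence. Final concentrations spanned up to 46 µM (MIPE, 11-point) or 0.59 nM-46 µM (NPC, 8-point) in primary screens, 11-point in follow-ups.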
# [5] = qHTS of pediatric cancer cell lines to identify multiple opportunities for drug repurposing: Primary screen for LAN-5 cells (AID 1347100); further: potency means the concentration at half of the fitted maximal effect
# How it was run: as §2
# [6] = qHTS of pediatric cancer cell lines to identify multiple opportunities for drug repurposing: Primary screen for BT-12 cells (AID 1347101); further: nearly all actives have a fitted effect of over 25% in size; further: potency means the concentration at half of the fitted maximal effect
# How it was run: as §3
# [7] = qHTS of pediatric cancer cell lines to identify multiple opportunities for drug repurposing: Primary screen for Rh18 cells (AID 1347102); further: nearly all actives have a fitted effect of over 65% in size; further: potency means the concentration at half of the fitted maximal effect
# How it was run: as §2
# [8] = qHTS of pediatric cancer cell lines to identify multiple opportunities for drug repurposing: Primary screen for OHS-50 cells (AID 1347103); further: nearly all actives have a fitted effect of over 40% in size; further: potency means the concentration at half of the fitted maximal effect
# How it was run: as §3
# [9] = qHTS of pediatric cancer cell lines to identify multiple opportunities for drug repurposing: Primary screen for RD cells (AID 1347104); further: nearly all actives have a fitted effect of over 55% in size; further: potency means the concentration at half of the fitted maximal effect
# How it was run: as §1
# [10] = qHTS of pediatric cancer cell lines to identify multiple opportunities for drug repurposing: Primary screen for MG 63 (6-TG R) cells (AID 1347105); further: nearly all actives have a fitted effect of over 50% in size
# How it was run: as §1
# [11] = qHTS of pediatric cancer cell lines to identify multiple opportunities for drug repurposing: Primary screen for control Hh wild type fibroblast cells (AID 1347106);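 further: series mostly up to about 46 µM; a drop in luminescence marks cytotoxicity and a rise apparent proliferation; nearly all actives have a fitted effect of over 55% in size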
# How it was run: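 Viability after 48 h compound treatment at 37C, 500-1,000 cells/well, read as ATP luminescence with CellTiter-Glo. Primary screens used 11-point (MIPE, 0.78 nM-46 µM) or 8-point (NPC, 0.59 nM-46 µM) final concentrations; follow-up screens used 11-point dilutions.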
# [12] = qHTS of pediatric cancer cell lines to identify multiple opportunities for drug repurposing: Primary screen for Rh30 cells (AID 1347107); further: series mostly up to about 46 µM; nearly all actives have a fitted effect of over 75% in size
# How it was run: as §2
# [13] = qHTS of pediatric cancer cell lines to identify multiple opportunities for drug repurposing: Primary screen for Rh41 cells (AID 1347108); further: nearly all actives have a fitted effect of over 70% in size; further: potency means the concentration at half of the fitted maximal effect;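 on activity change, negative = cytotoxic: series mostly up to about 46 µM; luminescence drop marks cytotoxic hits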
# How it was run: as §1
# [14] = qHTS of pediatric cancer cell lines to identify multiple opportunities for drug repurposing: Confirmatory screen for NB1643 cells (AID 1347109); further: nearly all actives have a fitted effect of over 45% in size; further: potency means the concentration at half of the fitted maximal effect
# How it was run: as §2
# [15] = qHTS of pediatric cancer cell lines to identify multiple opportunities for drug repurposing: Confirmatory screen for A673 cells (AID 1347110);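 further: cells exposed to compound for 48 h before the viability read; nearly all actives have a fitted effect of over 65% in size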; further: potency means the concentration at half of the fitted maximal effect
# How it was run: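 Cells plated at 500-1,000/well were treated five hours later with multi-point dilutions up to 46 µM final. After two days, CellTiter-Glo was added and luminescence read.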
# [16] = qHTS of pediatric cancer cell lines to identify multiple opportunities for drug repurposing: Confirmatory screen for SK-N-MC cells (AID 1347111);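 further: potency means the concentration at half of the fitted maximal effect; cells exposed to compound for 48 h before the readout; nearly all actives have a fitted effect of over 70% in size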
# How it was run: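 Metabolically active cells were quantified by ATP-dependent luminescence (CellTiter-Glo, 15 min at room temperature) following 48 h treatment. Cells had been plated at 500-1,000 per well and settled for 5 h beforehand.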
# [17] = qHTS of pediatric cancer cell lines to identify multiple opportunities for drug repurposing: Confirmatory screen for LAN-5 cells (AID 1347113); further: nearly all actives have a fitted effect of over 65% in size; further: potency means the concentration at half of the fitted maximal effect
# How it was run: as §2
# [18] = qHTS of pediatric cancer cell lines to identify multiple opportunities for drug repurposing: Confirmatory screen for NB-EBc1 cells (AID 1347115);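 further: cells exposed to compound for 48 h before the viability read; nearly all actives have a fitted effect of over 45% in size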; further: potency means the concentration at half of the fitted maximal effect
# How it was run: as §2
# [19] = qHTS of pediatric cancer cell lines to identify multiple opportunities for drug repurposing: Primary screen for NB1643 cells (AID 1347099); further: nearly all actives have a fitted effect of over 50% in size
# How it was run: as §1
# [20] = qHTS of pediatric cancer cell lines to identify multiple opportunities for drug repurposing: Confirmatory screen for DAOY cells (AID 1347114)
# How it was run: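 Viability measured as metabolically active cells via CellTiter-Glo luminescence following 48 hours of compound exposure, 11-point dilutions in confirmatory testing. 500-1,000 cells/well plated 5 hours before dosing; controls were DMSO and 2.3 µM bortezomib.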
smiles,measurement,setting,value
COc1cc(NS(=O)(=O)c2ccc(N)cc2)nc(C)n1,Potency,[1],inactive
same,Potency,[2],inactive
same,Potency,[3],inactive
same,Potency,[4],inactive
same,Potency,[5],inactive
same,Potency,[6],inactive
same,Potency,[7],inactive
same,Potency,[8],inactive
same,Potency,[9],inactive
same,Potency,[10],inactive
same,Potency,[11],inactive
same,Potency,[12],inactive
same,Potency,[13],inactive
CC(=O)O[C@@H]1C(=O)O[C@@H]2[C@H]1OC(=O)[C@@H]2OC(C)=O,Potency,[1],inactive
same,Potency,[2],inactive
same,Potency,[3],inactive
same,Potency,[4],inactive
same,Potency,[6],inactive
same,Potency,[7],inactive
same,Potency,[9],inactive
same,Potency,[12],inactive
same,Potency,[13],inactive
same,Potency,[14],inactive
same,Potency,[15],inactive
same,Potency,[16],16.5 µM (active)
same,Potency,[17],inactive
same,Potency,[18],inactive
CO/N=C(\C(=O)O)c1csc(NC(=O)CCl)n1,Potency,[1],inactive
same,Potency,[2],inactive
same,Potency,[3],inactive
same,Potency,[4],inactive
same,Potency,[19],inactive
same,Potency,[6],inactive
same,Potency,[8],inactive
same,Potency,[9],inactive
same,Potency,[10],inactive
same,Potency,[11],inactive
same,Potency,[12],inactive
same,Potency,[13],inactive
Cc1nc2n(c(=O)c1CCN1CCC(C(=O)c3ccc(F)cc3)CC1)CCS2,Potency,[1],inactive
same,Potency,[2],inactive
same,Potency,[3],inactive
same,Potency,[4],inactive
same,Potency,[5],inactive
same,Potency,[7],inactive
same,Potency,[9],inactive
same,Potency,[10],inactive
same,Potency,[11],inactive
same,Potency,[12],inactive
same,Potency,[13],inactive
COCCc1ccc(OCC2CO2)cc1 (centres undefined),Potency,[1],inactive
same,Potency,[2],inactive
same,Potency,[3],inactive
same,Potency,[4],inactive
same,Potency,[6],inactive
same,Potency,[7],inactive
same,Potency,[8],inactive
same,Potency,[9],inactive
same,Potency,[10],inactive
same,Potency,[11],inactive
same,Potency,[12],inactive
same,Potency,[13],inactive
COc1cc(C=O)ccc1O,Potency,[1],inactive
same,Potency,[2],inactive
same,Potency,[3],inactive
same,Potency,[4],inactive
same,Potency,[5],inactive
same,Potency,[7],inactive
same,Potency,[8],inactive
same,Potency,[9],inactive
same,Potency,[10],inactive
same,Potency,[11],inactive
same,Potency,[12],inactive
same,Potency,[13],inactive
CO[C@@H]1[C@@H](OC)[C@H](C)[C@@](O)(CC(=O)O)O[C@H]1[C@H](C)[C@H]1O[C@@]2(CC[C@@](C)([C@H]3CC[C@@](C)([C@@H]4O[C@@H]([C@H]5O[C@](C)(O)[C@H](C)C[C@@H]5C)C[C@@H]4OC4C[C@H](OC)[C@@H](OC)[C@H](C)O4)O3)O2)C[C@H](O)[C@H]1C (some centres undefined),Potency,[1],0.266 µM (active)
same,Potency,[2],8.41 µM (active)
same,Potency,[3],5.31 µM (active)
same,Potency,[4],2.44 µM (active)
same,Potency,[5],1.06 µM (active)
same,Potency,[6],0.347 µM (active)
same,Potency,[7],3.76 µM (active)
same,Potency,[8],0.389 µM (active)
same,Potency,[9],4.73 µM (active)
same,Potency,[12],inactive
same,Potency,[14],0.737 µM (active)
same,Potency,[15],2.61 µM (active)
same,Potency,[16],1.31 µM (active)
same,Potency,[17],0.522 µM (active)
same,Potency,[20],1.85 µM (active)
same,Potency,[18],1.47 µM (active)
NCCCC(N)CC(=O)NCC1NC(=O)C(CO)NC(=O)C(N)CNC(=O)C(C2CCN=C(N)N2)NC(=O)C(=CNC(N)=O)NC1=O (stereo not drawn) (H-[Dap]S[Dap](ξβ3hOrn)[ΔAla(3-NHCONH2)][X10]; lactam 1-C; configuration not given here),"activity change, negative = cytotoxic",[1],29.4% [at 0.597 µM]
same,"activity change, negative = cytotoxic",[2],13.6% [at 0.597 µM]
same,"activity change, negative = cytotoxic",[3],29.1% [at 0.597 µM]
same,"activity change, negative = cytotoxic",[4],-4.49% [at 0.741 µM]
same,"activity change, negative = cytotoxic",[5],6.67% [at 0.597 µM]
same,"activity change, negative = cytotoxic",[6],5.9% [at 0.745 µM]
same,"activity change, negative = cytotoxic",[7],6.67% [at 0.597 µM]
same,"activity change, negative = cytotoxic",[8],13.9% [at 0.73 µM]
same,"activity change, negative = cytotoxic",[9],2.79% [at 0.597 µM]
same,"activity change, negative = cytotoxic",[11],5.88% [at 0.597 µM]
same,"activity change, negative = cytotoxic",[12],22.4% [at 0.597 µM]
Cc1oc(-c2ccccc2)nc1CCC(=O)c1ccc(CC2SC(=O)NC2=O)cc1 (centres undefined),Potency,[1],inactive
same,Potency,[2],inactive
same,Potency,[3],inactive
same,Potency,[4],inactive
same,Potency,[19],inactive
same,Potency,[7],inactive
same,Potency,[9],inactive
same,Potency,[11],inactive
same,Potency,[12],inactive
same,Potency,[13],inactive
Cc1ccc(Cl)c(OCC(O)CNC(C)(C)C)c1 (centres undefined),Potency,[1],inactive
same,Potency,[2],inactive
same,Potency,[3],inactive
same,Potency,[4],inactive
same,Potency,[5],inactive
same,Potency,[6],inactive
same,Potency,[7],inactive
same,Potency,[10],inactive
same,Potency,[11],inactive
same,Potency,[12],inactive
same,Potency,[13],inactive
CC(=O)c1ccc(O)c(C(N)=O)c1,Potency,[1],inactive
same,Potency,[2],inactive
same,Potency,[3],inactive
same,Potency,[4],inactive
same,Potency,[5],inactive
same,Potency,[6],inactive
same,Potency,[7],inactive
same,Potency,[9],inactive
same,Potency,[10],inactive
same,Potency,[11],inactive
same,Potency,[12],inactive
same,Potency,[13],inactive
CCCCCCCCCCCCCCCC[n+]1ccccc1,Potency,[1],18.8 µM (active)
same,Potency,[2],21.1 µM (active)
same,Potency,[3],15 µM (active)
same,Potency,[4],7.7 µM (active)
same,Potency,[5],13.3 µM (active)
same,Potency,[6],6.92 µM (active)
same,Potency,[7],7.5 µM (active)
same,Potency,[8],2.46 µM (active)
same,Potency,[9],13.3 µM (active)
same,Potency,[13],11.9 µM (active)
CC(=O)N(c1onc(C)c1C)S(=O)(=O)c1ccc(N)cc1,Potency,[1],inactive
same,Potency,[2],inactive
same,Potency,[3],inactive
same,Potency,[4],inactive
same,Potency,[5],inactive
same,Potency,[6],inactive
same,Potency,[7],inactive
same,Potency,[9],inactive
same,Potency,[10],inactive
same,Potency,[11],inactive
same,Potency,[12],inactive
O=C(OCC1(COC(=O)c2cccnc2)CCCC(COC(=O)c2cccnc2)(COC(=O)c2cccnc2)C1O)c1cccnc1,Potency,[1],inactive
same,Potency,[2],inactive
same,Potency,[3],inactive
same,Potency,[4],inactive
same,Potency,[5],inactive
same,Potency,[6],inactive
same,Potency,[7],inactive
same,Potency,[8],inactive
same,Potency,[9],inactive
same,Potency,[10],inactive
same,Potency,[11],inactive
CC(NN)c1ccccc1 (centres undefined),Potency,[1],inactive
same,Potency,[2],inactive
same,Potency,[3],inactive
same,Potency,[4],inactive
same,Potency,[19],inactive
same,Potency,[7],inactive
same,Potency,[8],inactive
same,Potency,[9],inactive
same,Potency,[11],inactive
same,Potency,[12],inactive
same,Potency,[13],inactive
CCc1cccc2c(CCO)c[nH]c12,Potency,[1],inactive
same,Potency,[2],inactive
same,Potency,[3],inactive
same,Potency,[4],inactive
same,Potency,[5],inactive
same,Potency,[6],inactive
same,Potency,[7],inactive
same,Potency,[8],inactive
same,Potency,[9],inactive
same,Potency,[10],inactive
same,Potency,[11],inactive
same,Potency,[12],inactive
same,Potency,[13],inactive
Cc1ncc(CO)c(CO)c1O,Potency,[1],inactive
same,Potency,[2],inactive
same,Potency,[3],inactive
same,Potency,[4],inactive
same,Potency,[5],inactive
same,Potency,[7],inactive
same,Potency,[8],inactive
same,Potency,[9],inactive
same,Potency,[10],inactive
same,Potency,[11],inactive
same,Potency,[12],inactive
same,Potency,[13],inactive
O=C1CCCc2c(O)cccc21,Potency,[1],inactive
same,Potency,[2],inactive
same,Potency,[3],inactive
same,Potency,[4],inactive
same,Potency,[5],inactive
same,Potency,[7],inactive
same,Potency,[8],inactive
same,Potency,[9],inactive
same,Potency,[10],inactive
same,Potency,[11],inactive
same,Potency,[12],inactive
same,Potency,[13],inactive

# Source: PubChem BioAssay (NCATS)
